Test results: PubChem BioAssay (NCI)
This is part of a sample that, as a whole, favours compounds with a hit. Of some 79,000 tested, about 15% had one in any assay. A number with no mark means an inactive call. Activity calls are given as the source filed them. No stated cut-off is given here; in the data, active means growth inhibition above about 70%; inactive means the rest.

Tests used:
[1] = NCI Yeast Anticancer Drug Screen. Data for the rad50 strain (AID 155);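 further: 0% = growth of vehicle-only cultures of the same strain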; details: S. cerevisiae rad50 strain growth inhibition; at 50.0 µM; hits give high values
Outline: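 Compounds were tested on a yeast strain with an engineered DNA damage repair alteration; the reported value is growth inhibition normalised to vehicle treatment.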

[2] = NCI Yeast Anticancer Drug Screen. Data for the mec2-1 strain (AID 157); details: S. cerevisiae mec2-1 strain, at 50.0 µM, hits give high values
Outline: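 Mutant yeast (mec2-1) grown with compound; growth inhibition relative to vehicle control reported.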

[3] = NCI Yeast Anticancer Drug Screen. Data for the sgs1 mgt1 strain (AID 161);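 further: 0% = growth of cultures given vehicle only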; details: S. cerevisiae sgs1 mgt1 strain, at 50.0 µM, hits give high values
Outline: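 Yeast cells carrying a defined DNA-repair defect were exposed to test compounds. Growth inhibition was measured relative to vehicle-treated controls.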

[4] = NCI Yeast Anticancer Drug Screen. Data for the cln2 rad14 strain (AID 165);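 further: 0% = growth equal to vehicle treated cultures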; details: S. cerevisiae cln2 rad14 strain, at 50.0 µM, hits give high values
Outline: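 Readout is yeast growth inhibition versus vehicle-treated controls, using a strain with cln2 and rad14 alterations exposed to compound.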

[5] = NCI Yeast Anticancer Drug Screen. Data for the bub3 strain (AID 167); details: S. cerevisiae bub3 mutant strain, at 50.0 µM, hits give high values
Outline: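 Growth of a checkpoint-deficient yeast mutant is measured after compound exposure. Values represent inhibition relative to vehicle.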

[6] = NCI Yeast Anticancer Drug Screen. Data for the mlh1 rad18 strain (AID 175); details: S. cerevisiae mlh1 rad18 strain growth inhibition; at 50.0 µM; hits give high values
Outline: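 Genetically defined yeast (DNA repair-deficient) exposed to compounds; growth inhibition determined relative to vehicle.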

| Structure (SMILES) | growth inhibition [1] | growth inhibition [2] | growth inhibition [3] | growth inhibition [4] | growth inhibition [5] | growth inhibition [6] |
| --- | --- | --- | --- | --- | --- | --- |
| Clc1c(Cl)c(Cl)c2nn(C3CCCO3)nc2c1Cl (centres undefined) | 15.3% | 3.2% | -5.9% | -17.1% | 12.1% | -45.6% |
| COC(=O)/C=C\C(C#N)(C#N)N=Cc1ccsc1 | 67.9% | 75.5% (active) | 79.8% (active) | 29.6% | 74% (active) | 87.6% (active) |
| Fc1ccc(Nc2nc(Cl)c3[nH]cnc3n2)cc1Cl | 11.5% | 1.45% | 27.6% | 7.6% | 32.6% | -28.7% |
| COc1ccc2nc(N/N=C/c3ccc(C)s3)cc(C)c2c1 | 22.3% | -1.75% | 15.6% | 24.4% | 0.7% | 24.6% |
| Cc1ccc(NC(=O)/C(Cc2cc(=O)oc3cc(O)ccc23)=N\NC(C)(C)C)cc1C | -3.95% | -10.3% | -21.9% | -33.9% | -17.9% | -3.5% |
| C=C1C(=O)OC2/C=C(\CO)CC/C=C(\CO)CC(OC(=O)C(C)C)C12 (centres undefined) | -17% | -13.4% | -16% | 24.4% | -7% | -41.5% |
| Cc1cc(S(=O)(=O)O)c(NC(=O)c2oc3cc(O)ccc3c(=O)c2C)cc1Cl | -9.4% | -22.9% | 3.9% | 9.5% | -8.35% | 3.95% |
| O=C1NC(N/N=C\C(O)C(O)C(O)C(O)CO)=N/C1=C\c1ccc(Cl)cc1 (centres undefined) | 23.6% | 30.6% | 25.8% | 26.9% | 24.4% | 17.6% |
| O[C@H]1[C@H](O)[C@@H](Cn2nnc(-c3ccccc3)c2-c2ccccc2)OCO[C@@H]1Cn1nnc(-c2ccccc2)c1-c1ccccc1 | 53.3% | 31% | 13.4% | 50.9% | 28.8% | 29.1% |
| O=C1c2c(O)cc(O)cc2OC(c2ccc(O)c(O)c2)C1O (centres undefined) | 9.55% | -23.6% | 11.2% | -0.65% | -9.05% | -18.7% |
| O=C1CC(c2ccccc2)NCCCCN2CC(CN1)C(C(O)c1ccccc1)C2=O (centres undefined) | -20.4% | -34.8% | -39.4% | 8.95% | -44.6% | -49% |
| N#Cc1n[nH]n(-c2ccccc2)c1=O | -26.3% | -10.8% | 17.3% | -11.7% | -21% | -13.7% |
| CC(=N\N=C\c1ccccn1)/C(C)=N/N=C/c1ccccn1 | 7.8% | 10.3% | -4.4% | 30.6% | -14.2% | -53.3% |
| COc1ccc(/C=C2/NC(=S)N=C2Cl)cc1 | -6.9% | -21.8% | 4.3% | -0.45% | 18.1% | -29% |
| CCOc1cc2c(cc1O)/C(=N/NS(=O)(=O)c1ccc(C)cc1)C[C@@H]1[C@@H]2CC[C@]2(C)[C@@H](O)CC[C@@H]12 | 33.9% | 26.9% | 4.05% | 35.4% | 14.1% | 4.4% |
| NC(=S)Nc1[nH]c(=S)nc2c1SC1=N/C(=C\c3ccco3)C(=O)N12 | 7.45% | -13.6% | 25.5% | 18.1% | 33.9% | 28.2% |
| COc1cc([C@H]2OC[C@@H]3C(c4cc(OC)c5c(c4)OCO5)OC[C@H]23)cc(OC)c1OC (some centres undefined) | -8.65% | -34.6% | -26.9% | 21% | -1.35% | -53.1% |
| Cc1ccc(OC2CC(n3cnc4ncnc(Cl)c43)OC2Oc2ccc(C)cc2)cc1 (centres undefined) | 21% | 2.1% | 13.9% | 8.4% | 13% | -33.8% |
| O=C(Nc1cccc(NC(=O)C(=O)C2CCC3=C(Sc4ccccc4N3)C2=O)n1)C(=O)C1CCC2=C(Sc3ccccc3N2)C1=O (centres undefined) | 2.5% | 13.8% | 3% | 5.2% | 29.9% | 1.2% |
| CCO/C=N\C1=C(C#N)SC2=N/C(=C\c3ccc(OC)cc3)C(=O)N21 | -7.4% | -25.1% | 7.35% | 6.45% | -2.1% | -57.8% |

| Structure (SMILES) | growth inhibition [1] | growth inhibition [2] | growth inhibition [3] | growth inhibition [4] | growth inhibition [5] | growth inhibition [6] |
| --- | --- | --- | --- | --- | --- | --- |
| COc1c(OC)c(OC)c2c(c1OC)c(=O)c1ccccc1n2C | 12.6% | 22.9% | 30.8% | 18.8% | 14.4% | -42.2% |
| CC(=O)C(/C=N/C(N)=O)=C(/C)O | 5.4% | -7.5% | 3.75% | 2.75% | -2.3% | 2.55% |
| Cc1ccc(C)c(NC(=O)/C(=N\N)C(c2cnc3ccc([N+](=O)[O-])cc3n2)[N+](=O)[O-])c1 (centres undefined) | 42.5% | 27.2% | 6.75% | -35.2% | 32.2% | 28.6% |
| O=C1c2ccccc2-c2c1c1ccccc1c(=O)n2CCO | 76.8% (active) | 43.7% | 60.4% | 60.6% | 51.9% | 62.8% |
| COc1ccc2c(c1)N(C(C)=O)CN1C(=O)CCC21 (centres undefined) | -10.4% | 1.25% | -1.25% | 21.8% | 6.85% | -66% |
| CC1=C(/C=C/C(C)=C/C=C/C(C)=C/C(=O)Nc2ccc(O)cc2)C(C)(C)CCC1 | -28.4% | 1.05% | -2.3% | 6.45% | 12.2% | -13.2% |
| COC(=O)/C(=N\NC(=S)NN)C(C(=O)OC)C(=O)C(=O)Nc1cccc(C(F)(F)F)c1 (centres undefined) | 0.3% | 1.4% | 8.9% | 5.6% | -9.25% | 24.1% |
| CCn1c2c(c3ccccc3c1=O)C(=O)c1ccccc1-2 | 12% | 3.9% | 16.8% | 12.8% | -3.85% | -49.4% |
| CC(=O)C1=C(C)N2C(=NC3=C(CCc4ccccc43)C2c2cccc(Br)c2)S1 (centres undefined) | 12.4% | -27.4% | -19.4% | 3.2% | -7.5% | -20.5% |
| CCOC(=O)C(=O)C(CCC(=O)c1ccc2ccccc2c1O)C(=O)OCC (centres undefined) | 2.6% | -1.65% | -2.9% | 4.25% | 0.5% | -35.9% |
| O=C1NC(N/N=C\c2ccccc2)=N/C1=C/c1ccc(Cl)cc1 | 22.6% | 0.75% | 11.7% | 17.8% | 16.7% | -1.85% |
| COc1cc(-c2nc(SC)nc3c2CCc2ccccc2-3)cc(OC)c1OC | -6% | -5.85% | 2.95% | 10.9% | 4.35% | -20.2% |
| CCC(=O)C(CC)c1cccc(OC)c1 (centres undefined) | 16.6% | -3.8% | 12.2% | 25.3% | 9.55% | 21.4% |
| C=C1C(=O)O[C@H]2C[C@@]3(C)[C@H](O)CCC(=C)[C@@H]3[C@@H](OC(C)=O)[C@H]12 | 2.95% | 25.4% | 0.05% | -6.7% | -26.8% | -29.4% |
| COc1ccccc1-c1n[nH]c(-c2ccccc2O)n1 | 31.7% | -24.1% | 27.8% | -10.7% | 22.9% | -54.1% |
| COc1cc2c3cc1Oc1c(OC)c(OC)cc4c1C(Cc1ccc(O)c(c1)-c1cc(ccc1OC)CC3N(C)CC2)N(C)CC4 (centres undefined) | -1.25% | -6.75% | -2.15% | 0.5% | 8.85% | -13.7% |
| CNC(=O)c1cccnc1 | -5.35% | -26% | -20.6% | 6.7% | -12.2% | -8.35% |
| Cc1coc2c1C(OC(=O)C(C)C)C1(C)C(C)CCC(O)C1C2=O (centres undefined) | 9.2% | -6.4% | 31.5% | 10.7% | -1.3% | -37.1% |
| Cc1ccc(/C=C2/N=C(N/N=C\c3ccccc3)NC2=O)cc1 | -6.15% | 14.9% | -19.4% | 1.75% | -9.1% | -41.1% |
